Laboratory results: PubChem BioAssay (NCI)
This is part of a sample that, as a whole, favours compounds with a hit. Of some 83,000 tested, about 20% had one in any assay.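 Single-dose data. Exposure time 48 hours. Values below 10 considered active.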 A number with no mark means an inactive call. Calls of active or inactive are those of the source.

What follows are compounds tested on HL-60(TB) leukemia (assay: NCI-60 one-dose screen, 48 h (100 = growth as untreated, 0 = no growth, -100 = all killed)). Details: 10 µM unless noted.
In the case of `O=C1c2cccc3cccc(c23)C(=O)N1Nc1nc(N2CCOCC2)nc(N2CCN(c3ccccc3)CC2)n1`, the growth is reported as 56.3%.
For `COC(=O)[C@]12CC[C@@H](C(=O)/C=C/c3cccnc3)[C@@H]1[C@H]1CC[C@@H]3[C@@]4(C)C/C(=C/c5cccnc5)C(=O)C(C)(C)[C@@H]4CC[C@@]3(C)[C@]1(C)CC2`, the growth was -30.2% (active).
In the case of `CN(C)CCCCNc1ccc(NCCCCN(C)C)c2c1C(=O)c1c(O)ccc(O)c1C2=O`, the growth is reported as 24.6%.
`CC(C)n1nc(-c2ccc3oc(N)nc3c2)c2c(N)ncnc21` gave a growth of 11.4%.
With `CCc1c(C)c2ccc(OCC(=O)N=Nc3c(O)[nH]c4ccccc34)c(C)c2oc1=O` the growth was -22.3% (active).
With `O=c1[nH]c(=O)n(C2C[C@H](O)[C@@H](CO)O2)cc1C(F)(F)F` (stereo not given in full) the growth was 85.8%.
`O=c1sn(-c2cccc3ccccc23)c(=O)n1Cc1ccccc1` gave a growth of 51.2%.
With `N=C(N)c1ccc(-c2ccc(-c3ccc(Cl)cc3Cl)o2)cc1` the growth was -60.8% (active).
In the case of `O=C(CC1Sc2ccccc2NC1=O)NNc1cccc(Cl)c1Cl` (stereo not given), the growth is reported as 9.18% (active).
In the case of `Nc1ncnc2c1N=C(c1ccc([N+](=O)[O-])cc1)CC(c1ccc3c(c1)OCO3)N2` (stereo not given), the growth is reported as 105%.
`COc1ccc(-c2c(C(=O)NS(C)(=O)=O)n(Cc3cccc(C(F)(F)F)c3)c3ccccc23)cc1` showed a growth of 102%.
`O=C1C(Cl)=C(Cl)C(=O)c2c1nc1n2CCCC1` showed a growth of 74.8%.
`O=C1C=CC(=O)N1c1cc(Cl)c(Cl)cc1Cl` gave a growth of 80.4%.
With `O=S(=O)(Nc1ccc(Br)c(Cl)c1)c1ccc(-c2cnc(C3CC3)o2)cc1` the growth was -4.27% (active).
In the case of `CC(O)C(O)C(O)C(O)C(O)C(=O)NNc1ccccc1` (stereo not given), the growth is reported as 116%.
`Cc1nc(N)sc1C(=O)NCCO` showed a growth of 167%.
For `C#C[C@@]1(O)[C@@H](CO)O[C@@H](n2cc(Br)c3c(N)ncnc32)[C@@H]1O`, the growth was -62.5% (active).
Compound `O=C(/C=C/c1ccc(B(O)O)cc1)/C=C/c1ccc(B(O)O)cc1` has a growth of 21.7%.
For `O=C(Nc1ccc(CO)cc1)c1ccccc1Nc1ccnc(C(F)(F)F)c1`, the growth was 98.3%.
`S=c1nn[nH]n1C1CCCCC1` was tested, and the growth was 79.8%.
With `COc1ccc(/C(C)=C(\c2ccc(Cl)cc2)c2ccc(OCCN3CCCCCC3)cc2)cc1` the growth was 25.8%.
`Clc1ccc(Nc2nc(Nc3ccc(Cl)cc3)nc(Nc3ccc(-c4cc(-c5cccc(Cl)c5)on4)cc3)n2)cc1` was tested, and the growth was -50% (active).
With `CCn1c2ccccc2c2cc(C(O)c3cccc4ncccc34)ccc21` (stereo not given) the growth was 10.5%.
`N#CC(C#N)C(C#N)C#N` was tested, and the growth was 98.6%.
With `COc1ncc(-c2ccc3nccc(C#CCCCCC(=O)NO)c3c2)cc1NS(=O)(=O)c1ccc(F)cc1F` the growth was -33.3% (active).
In the case of `CC(=O)OC(C)C(=O)NCC(C)O` (stereo not given), the growth is reported as 86.9%.
For `CCN1CCN(c2nc(NNC(=O)c3ccc(OC)cc3)nc(N3CCN(C(c4ccccc4)c4ccccc4)CC3)n2)CC1`, the growth was 18.7%.
`CCN(CC)CCCCCCCNc1cc(OC)cc2c(C)ccnc12` was tested, and the growth was 56.2%.
`Cc1ccc(Nc2nc(N)nc(N)c2N=O)cc1Cl` gave a growth of 67.9%.
`COc1cccc(C2C(C#N)=C(N)Oc3cc(OC)ccc32)c1` (stereo not given) was tested, and the growth was -32.2% (active).
`O=C1CCNC1` was tested, and the growth was 103%.
Work on `CNC(=O)c1cc(Oc2ccc3nc(NC(=O)Nc4ccc(CN5CCOCC5)c(C(F)(F)F)c4)sc3c2)ccn1` yielded a growth of 17.1%.
In the case of `COc1cc(/C=C2\C(=O)N(CC(O)COc3cc(O)c4c(=O)cc(-c5ccccc5)oc4c3)c3ccccc32)cc(OC)c1O` (stereo not given), the growth is reported as 80.5%.
Compound `CCCCCCCCCCCCCCCCCCSC(=N)N` has a growth of 46%.
For `CCCCSc1cc(C)nc(N)n1`, the growth was 96.6%.
For `CCOC(=O)c1ccccc1NC(c1ccccc1)c1ccc2cccnc2c1O` (stereo not given), the growth was 3.54% (active).
In the case of `COc1ccc(/C=C2\COc3ccc(-c4ccccc4)cc3C2=O)c(OC)c1`, the growth is reported as 56.9%.
Work on `CNc1cccc2c1C(=O)c1cccc(N)c1C2=O` yielded a growth of 34.4%.
Compound `COc1ccc(C2C3(C#N)C(N)=NC(=C(C#N)C#N)C23C#N)cc1OC` (stereo not given) has a growth of 107%.
`Oc1[nH]c2ccc(Cl)cc2c1/C=c1/ccc2c(c1)N=C(c1cccs1)N=2` was tested, and the growth was 98.4%.
